How the values were obtained:
Details in all cases: concentration: 1 μM, replicates: in singlicate; n = 1
p38-beta = tested on: T1, p38-beta
T1 construct: gene MAPK11

p38-delta = tested on: p38-delta
p38-gamma = tested on: T2, p38-gamma
T2 construct: gene MAPK12
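Note: KINOMEscan kinase panel screen.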

| SMILES | %Inh (p38-beta) [%] | %Inh (p38-delta) [%] | %Inh (p38-gamma) [%] |
| --- | --- | --- | --- |
| FC(F)(F)c1cc(Nc2nccc(-c3c(-c4ccc(Cl)cc4)nn4ncccc34)n2)ccc1Cl [GW829351] | 0 | 0 | 0 |
| O=C(NCCCN1CCCC1=O)c1cnc(NCc2cc(Cl)ccc2Cl)nc1NC1CCNCC1 | 0 | 42 | 18 |
| Cn1ccc2ncnc(Oc3ccc(NC(=O)Nc4cccnc4)c(Cl)c3)c21 | 0 | 0 | 21 |
| CSc1ccc(NC2=C(c3ccccc3Cl)C(=O)NC2=O)cc1 [SB-342411] | 0 | 0 | 35 |
| c1ccc(-c2ccc3c(-c4ccnc(Nc5ccc6c(c5)OCCO6)n4)cnn3n2)cc1 [GW818941] | 0 | 26 | 0 |
| CN1CCC(n2cnc(-c3ccc(F)cc3)c2-c2ccnc(NC3CCNCC3)n2)CC1 [SB-229482] | 23 | 38 | 38 |
| CCc1nc(-c2cccc(C)c2)c(-c2ccnc(NC(=O)c3ccccc3)c2)s1 | 68 |  | 32 |
| COc1cc2ncnc(Nc3ccc(OCc4ccccc4Br)c(Cl)c3)c2cc1OC.Cl [GI261590] | 0 | 54 | 0 |
| FC(F)(F)c1ccc(-c2cc(-c3c[nH]nc3-c3ccccn3)ccn2)cc1 [GW599550] | 0 | 50 | 16 |
| Nc1nc(-c2cccnc2)c(-c2ccnc3ccccc23)s1 [GW684083] | 0 | 27 | 0 |
| Cl.c1ccc(Cn2ccc3cc(Nc4ncnc5ccccc45)ccc32)cc1 [GW275568] | 0 | 30 | 8 |
| CC(C)N1CCC(n2cnc(-c3ccc(F)cc3)c2-c2ccnc(N)n2)CC1 [SB-223132] | 23 | 0 | 60 |

From publication PMC5540273 (PLoS ONE, 2017)
